# Reference: ChEMBL document CHEMBL4513149, “CO-ADD screening of MMV (CH) - MMV compounds” (2021)
# Fewer than 10 of roughly 21,000 compounds showed an effect of 50% or more. Only a sample is shown. Entries with a potency or affinity are not part of this list.
# System: Acinetobacter baumannii
# Conditions: Concentration 20 uM; ASSAY_TEST Inhibition of Bacterial Growth; detection method Absorption (OD600); MEDIA CAMHB; plate type 384well; NBS; CORNING #3640; time 18 hr
row,SMILES,Inhibition
1,O=C(CN1CCOCC1)Nc1ccc2ncnc(Nc3ccc(OCc4cccc(F)c4)c(Cl)c3)c2c1,8.91%
2,Cl.O=C(Nc1ccc(N2CCNCC2)nc1)c1oc(-c2ccccc2)nc1C(F)(F)F,4.8%
